Data as given in PubChem BioAssay (NCATS).
Results filed as inconclusive are left out. Entries that show only a call come without a potency. Values without a mark were called inactive. The source made the active and inactive calls. The call rests on the fitted dose curve; in most records, active means well fitted cell-killing curve with a large enough effect; inconclusive means small, poorly fitted or top-dose-only effect; inactive means flat fitted curve, though single readings scatter.

test: A2780 Cisplatin Sensitive Ovarian Cancer Cell Toxicity qHTS against the NCATS CANVASS Library (AID 1347353); conditions: A2780 ovarian cancer viability, ATPLite luminescence, 72 h; series mostly up to 46.1 µM; activity change, negative = cytotoxicity: at the top concentration; outcome: at the top concentration; further: nearly all actives have a fitted effect of over 60% in size
Source text: Natural products and their derivatives continue to be wellsprings of nascent therapeutic potential. However, many laboratories have limited resources for biological evaluation, leaving their previously isolated or synthesized compounds largely or completely untested. To address this issue, the Canvass library of natural products was assembled (https://tripod.nih.gov/canvass), in collaboration with academic and industry researchers, for quantitative high-throughput screening (qHTS) across a diverse set of cell-based and biochemical assays. The pure (>85% purity by liquid chromatography/mass spectrometry [LC/MS]) Canvass library of 346 natural products were submitted by 45 academic laboratories and companies around the world. We collected pure natural products to circumvent deconvolution and structure elucidation due to time and resource limitations. The library was formatted into 1536-well plates and evaluated in 50 qHTS (in an 11-pnt concentration series) bioassays with broad scope of disease-relevant mechanisms. The resulting data set from 50 different assays was then systematically analyzed to identify overall trends and specific natural products with interesting biological activities. Reported herein are the results of each individual qHTS and their corresponding assay protocol. National Center for Advancing Translational Sciences (NCATS), Rockville, MD National Institute of Health (NIH), Bethesda, Maryland
Cancer Cell Toxicity protocol 1. In a 1536 well, white solid bottom tissue culture plates (Corning 7494), A2780 cisplatin sensitive ovarian cancer cells were dispensed in each well at a final concentration of 750 cells / well (5uL volume) using the Multidrop Combi (Thermo Fisher Scientific) dispenser. 2. The plates were incubated for 4 hours at 37 degrees C/5% CO2/95% Rh. 3. Compounds were pin transferred (~23nL volume) via Wako Pin-tool (Wako Automation, Richmond VA) equipped with a 1536 pin head. The assay plates were treated with compounds in an 11-pnt concentration series with a final concentration range of […] to 85uM. 4. Bortezomib was used as a single dose control (0.5mM column 4, rows 1 - 32) at a final concentration of 1.9uM and as a 16pnt titration (1mM; 1:2 dilution; 16-points; n = 2; column 3, rows 1 - 32) with final concentration range of 0.1nM - 3.8uM. 5. The assay plates were incubated for 72 hours at 37 degrees C/5% CO2/95% Rh. 6. 4uL ATPLite detection reagent was then added to the plates (columns 2 - 48, rows 1 - 32) and incubated at room temperature for additional 10 min. 7. Luminescence signal was acquired via the ViewLux plate reader (PerkinElmer) using a clear filter, 2 second exposure and 2x binning settings.
Potency means the concentration at half of the fitted maximal effect.

SMILES | outcome | activity change, negative = cytotoxicity | Potency
CNCCc1ccccc1 | inactive | – | –
CCCC[C@@H]1CC[C@H]2CCCC(CCC)N12 (stereo partly specified) | – | -6.77% | –
c1ccc2c3c([nH]c2c1)CNCC3 | – | -8.76% | –
CCC(=O)CCCCC[C@@H]1NC(=O)[C@H]2CCCCN2C(=O)[C@H]([C@@H](C)CC)NC(=O)[C@H](Cc2cn(OC)c3ccccc23)NC1=O | – | – | 1.05 µM (active)
CO[C@@H](/C=C/CC/C=C/C(=O)O)[C@@H](O)[C@H](C)[C@@H](O)/C(C)=C/[C@H](C)C(=O)CCCC1CC(=O)NC(=O)C1 | inactive | – | –
COC(=O)C1=C2Nc3ccccc3[C@@]23CCN2CC(C(C)=O)C1C[C@H]23 (stereo partly specified) | – | 1.86% | –
O=C(c1ccccc1O)c1[nH]c(Cl)c(Cl)c1-n1c(C(=O)c2ccccc2O)cc(Cl)c1Cl | – | – | 3.72 µM (active)
CNCCc1c[nH]c2ccccc12 | inactive | – | –
CO[C@@H](/C=C/CC/C=C/C(=O)O)[C@@H](O)[C@H](C)/C=C(\C)[C@@H](O)[C@H](C)C(=O)CCCC1CC(=O)NC(=O)C1 | inactive | – | –
COc1ccc2c(c1)[nH]c1c(C)nccc12 | – | – | 19.1 µM (active)
C[C@]12CC(O)C3[C@@H](CCC4C[C@@H](O)CC[C@@]43CO)[C@@]1(O)CCC2C1=CC(=O)OC1 (stereo partly specified) | inactive | – | –
CNCCc1ccc(O)cc1 | inactive | – | –
CCC[C@H]1CC[C@H]2[C@H](C)CCC[C@H]2N1 | inactive | – | –
CN(C)Cc1c[nH]c2ccccc12 | inactive | – | –
CC=C1CN(C=O)[C@H]2C[C@@H]1[C@@H](C(=O)OC)[C@@]13CCOC21Nc1ccccc13 (stereo partly specified) | inactive | – | –
CCN1C[C@]2(C)CC[C@@H](O)[C@]34C1[C@H](C[C@H]23)C12CCC(CC14)[C@](O)(CO)[C@H]2O (stereo partly specified) | inactive | – | –
NCCc1ccccc1 | inactive | – | –
CC1=CC2CC[C@@H]3[C@@H](C)C[C@H](C)[C@@H](C1)N23 (stereo partly specified) | inactive | – | –
CCCCC[C@@H]1OC(=O)[C@@H](C)N(C)C(=O)[C@H](CCCCC)OC(=O)C(C)N(C)C(=O)[C@H](CCCCC)OC(=O)[C@@H](C)N(C)C(=O)[C@H](CCCCC)OC(=O)C(C)N(C)C1=O (stereo partly specified) | – | – | 7.43 µM (active)
COc1ccc(C23Oc4cc(OC)cc(OC)c4[C@](O)([C@H](c4ccccc4)C2C(=O)NCCCCNC(=O)c2ccccc2)[C@@H]3O)cc1 (stereo partly specified) | inactive | – | –
CC(=O)N[C@H]1CCN2CCC[C@H]12 | inactive [at 103 µM] | – | –
CC[N@@+]1([O-])C[C@]2(C)CC[C@@H](O)[C@@]34C5C[C@H]6CC[C@@]5(C(C[C@H]23)C41)[C@H](O)[C@@]6(O)CO (stereo partly specified) | inactive | – | –
COc1ccc2c3c([nH]c2c1)C(C)=NCC3 | inactive | – | –
CC[C@@H]1CN2CC[C@@]3(O)C(=Nc4cccc(OC)c43)[C@@H]2C[C@@H]1/C(=C\OC)C(=O)OC | – | -8.16% | –
C/C=C1/CN2CC[C@]34C(=Nc5ccccc53)[C@@H]2C[C@@H]1[C@H]4C(=O)OC | inactive [at 91.4 µM] | – | –
CO[C@H](c1ccccc1)[C@H]1NC(=O)C(C)NC(=O)C(C[C@@H](C)CO)N(C)C(=O)[C@@H](C(O)c2cn(C(C)(C)C3CO3)c3ccccc23)NC(=O)C(C(C)C=C(C)C)NC(=O)C(CC(C)C)N(C)C(=O)C(C(C)C)NC1=O (stereo partly specified) | – | -9.1% [at 27.5 µM] | –
